# Platelet DG rel – modulates dense granule release in human platelets; AID 1663; human platelet-rich plasma, SFLLRN dense granule ATP release, luminescence; inhibition, %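 (compounds screened at 7.5 µM in platelet-rich plasma)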; hit rate 0.22% among 300,000;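 active means mean replicate score, as percent of positive control, at or above 50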
# SENP8 block-1 – blocks human SENP8 cleavage of Nedd8 substrate; Q96LD8; recombinant SENP8, Nedd8 substrate fluorescence; inhibition, % at 20 µM; hit rate 0.64% among 360,000; AID 602440; in the data active means inhibition mostly above about 40%, no sharp cut-off; inactive means mostly below about 27%
# Target sequence (Q96LD8 whole entry, looked up): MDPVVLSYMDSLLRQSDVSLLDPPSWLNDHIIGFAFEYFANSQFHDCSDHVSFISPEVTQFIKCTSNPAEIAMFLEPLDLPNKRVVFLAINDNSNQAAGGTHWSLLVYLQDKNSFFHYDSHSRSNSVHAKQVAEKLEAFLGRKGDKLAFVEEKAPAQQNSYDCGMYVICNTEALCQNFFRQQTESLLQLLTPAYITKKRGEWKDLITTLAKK
# SENP6 inh – SENP6 protease inhibition; Recombinant SENP6 catalytic domain, aminoluciferin luminescence; inhibition, % at 10 µM; hit rate 1.8% among 330,000;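 active means inhibition above about 50% at the single tested dose, limit read from the data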;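 further: plate controls were DMSO wells with enzyme for no effect and DMSO wells lacking enzyme for full effect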
# HSP90 refold inh – inhibitors of HSP90 luciferase refolding in rabbit reticulocyte lysate | luciferase refolding luminescence, 3 h | inhibition, % at 5.6 µM | hit rate 0.91% among 290,000 | AID 1789;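 active means inhibition above the screen-wide mean plus 3 SD, computed separately per campaign, cut at about 16% in these data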;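 further: 0% = DMSO wells and 100% = 60 µM geldanamycin wells; inhibitors lower the luminescence because luciferase stays unfolded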
# SENP7 block – inhibitors of human SENP7 protease | hit rate 1.5% among 330,000 | recombinant SENP7, Z-RLRGG-aminoluciferin luminescence, 40 min | AID 434973 | inhibition, % at 5 µM;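 active means inhibition above about 50% at the single test dose, limit read from the data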;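 further: plate controls were DMSO with enzyme for no effect and no enzyme buffer wells for full effect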
# SENP8 block-2 – SENP8 protease inhibition. hit rate 1.2% among 330,000. inhibition, % at 10 µM. Q96LD8. purified SENP8, Z-RLRGG-aminoluciferin cleavage, luminescence; in the data active means inhibition above about 50%
# SENP8 conf – human SENP8 inhibition, confirmed; shares compounds with SENP7 block; Recombinant SENP8, Z-RLRGG-aminoluciferin luminescence, 60 min; inhibition, % at 12.5 µM; hit rate 40% among 6,200; AID 488912;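 active means mean inhibition across replicates above about 50%, limit read from the data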
# SENP6 conf – confirmation of human SENP6 protease inhibitors | recombinant SENP6, Z-RLRGG-aminoluciferin luminescence | inhibition, % at 12.5 µM | shares compounds with SENP7 block | AID 488915 | hit rate 58% among 6,200
# SENP7 conf – confirmation of human SENP7 protease inhibitors; recombinant SENP7, Z-RLRGG-aminoluciferin luminescence, 40 min; shares compounds with SENP7 block; hit rate 69% among 6,200; inhibition, % at 12.5 µM
# Casp3 SENP sel – inhibits human caspase-3 in SENP selectivity test | shares compounds with SENP7 block | purified caspase-3, Z-DEVD-aminoluciferin luminescence, 60 min | inhibition, % at 12.5 µM | hit rate 60% among 6,200 | AID 488918;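 active means mean inhibition above about 50%, limit read from the data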;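 further: plate controls were enzyme with DMSO for no effect and wells without caspase-3 for full effect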
# Target sequence (P42574 28-227 limits assumed): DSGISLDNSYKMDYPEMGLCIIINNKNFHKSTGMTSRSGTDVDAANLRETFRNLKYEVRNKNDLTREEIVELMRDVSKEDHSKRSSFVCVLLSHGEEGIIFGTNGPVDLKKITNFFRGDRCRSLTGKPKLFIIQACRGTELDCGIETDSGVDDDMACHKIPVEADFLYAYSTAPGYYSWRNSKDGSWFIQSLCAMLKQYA
# Luc interf – counter-screen for SENP inhibitors: luminescence interference | shares compounds with SENP7 block | Pre-incubated SENP8/Z-RLRGG-aminoluciferin, luciferase luminescence interference | inhibition, % at 12.5 µM | hit rate 39% among 6,200 | AID 488919;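 active means mean inhibition above about 50% when retested at one dose, limit read from the data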;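 further: plate controls were DMSO wells with completed reaction for no effect and substrate without enzyme for full effect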
# Starred values were filed as active, the others as inactive; nt = no result given. In the library only some 2.8% were active in any assay of this set; here they are far more common.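 How the source made its calls, unless noted: active means mean inhibition above about 50% in the one-dose retest (limit read from the data); inactive means the rest.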
SMILES,Platelet DG rel,SENP8 block-1,SENP6 inh,HSP90 refold inh,SENP7 block,SENP8 block-2,SENP8 conf,SENP6 conf,SENP7 conf,Casp3 SENP sel,Luc interf
O=C(Nc1ccc(SC(F)(F)F)cc1)c1ccccn1,10,6,93*,5,93*,89*,86*,94*,87*,61*,38
COc1ccc(/C=N/N2CCN(c3ccccc3OC)CC2)cc1Br,0,20,59*,1,12,32,39,42,76*,19,8
COCCN1Cc2c(sc(C)c2C)N(C(=O)c2ccccc2)C1,1,-246,51*,-4,5,29,4,1,32,30,49
O=C(O)c1cc(/C=N\O)ccc1OCc1ccccc1,1,26,-1,-2,-4,-3,nt,nt,nt,nt,nt
C/C(=N\Nc1ccccc1[N+](=O)[O-])c1ccccc1O,-3,40*,42,-5,74*,23,11,14,19,24,6
CCCCOc1ccc(/C=C2/Sc3ccccc3C2=O)cc1,8,-245,44,4,71*,76*,3,18,15,12,8
Cc1cccc(/C=C/c2nc3ccccc3c(=O)[nH]2)c1,10,-79,87*,-2,97*,75*,38,68*,39,79*,4
Cc1cccc(C)c1OCc1cc(C(=O)N2CCN(c3ccccn3)CC2)no1,14,12,13,1,2,-3,nt,nt,nt,nt,nt
COc1ccc(Cn2c(C3CC3)nc3ccc(NC(C)=O)cc3c2=O)cc1,9,-15,73*,-2,67*,46,70*,68*,90*,73*,42
COc1cccc(NC(=O)c2cnn(-c3ccccc3)c2C)c1,20,6,82*,9,85*,78*,8,85*,98*,89*,86*
COc1cccc(NC(=O)Nc2cccc(C(=O)O)c2)c1,7,0,7,77*,93*,90*,95*,95*,101*,90*,94*
Cc1ccc(-n2c(C)cc(C(=O)COC(=O)c3c(C)noc3C)c2C)cc1,-1,16,68*,-2,52*,45,52*,58*,82*,59*,32
CN(C)S(=O)(=O)c1ccc(Cl)c(NC(=O)CN2CCN(Cc3ccc4c(c3)OCO4)CC2)c1,4,11,-8,-2,-2,-7,nt,nt,nt,nt,nt
[O-][N+](=Cc1ccccc1)c1ccc(Cl)cc1,nt,23,nt,nt,nt,nt,nt,nt,nt,nt,nt
CC(=O)Nc1ccc(S(=O)(=O)Nc2ccc(Nc3ccccc3)cc2)cc1,-1,17,-3,-1,9,34,nt,nt,nt,nt,nt
CC(C)N(CCCNC(=O)Cn1c(=O)c2cccn2c2ccc(F)cc21)Cc1ccccc1,-8,-6,-14,-5,61*,-1,10,7,-5,0,-2
Cc1nonc1C(=O)N/N=C/c1ccc([N+](=O)[O-])o1,1,39,13,-1,1,-10,nt,nt,nt,nt,nt
CCOc1ccc(Nc2nc(-c3cccnc3)cs2)cc1,4,-1,20,-6,70*,18,-9,11,11,6,-3
COc1cccc(C(=O)Nc2ccc3c(C)cc(=O)oc3c2)c1,13,-343,63*,-1,71*,16,13,15,11,29,7
O=C(COC(=O)/C=C/c1ccc(C(F)(F)F)cc1)NCc1ccco1,-2,8,-4,0,6,-6,nt,nt,nt,nt,nt
Cc1ccccc1NC(=O)Cc1nc(COC(=O)CCNS(=O)(=O)c2ccccc2)cs1,6,-12,-8,nt,6,0,nt,nt,nt,nt,nt
c1ccc(-c2noc(-c3ccccc3-c3ccccc3)n2)cc1,-2,15,-7,0,3,-6,nt,nt,nt,nt,nt
COc1cccc(-c2cc(C(F)(F)F)c(C#N)c(=O)[nH]2)c1,-2,-443,85*,1,35,85*,-14,70*,85*,70*,77*
O=S(=O)(/N=C(/Nc1nc2ccccc2s1)c1ccccc1)c1ccccc1,nt,-8,72*,nt,15,60*,1,7,9,12,23
CC1=NN(c2ccccc2)C(=O)/C1=C/c1cccc(C)c1,-5,70*,23,5,52*,-1,2,16,-1,-2,-4
SMILES,Platelet DG rel,SENP8 block-1,SENP6 inh,HSP90 refold inh,SENP7 block,SENP8 block-2,SENP8 conf,SENP6 conf,SENP7 conf,Casp3 SENP sel,Luc interf
O=C(Nc1ccncc1)c1cc2ccccc2cc1O,31,-6,99*,nt,93*,96*,85*,99*,102*,97*,45
Cc1ccc(NC(=O)C(C)OC(=O)CCN=C2NS(=O)(=O)c3ccccc32)cc1 (stereo not given),-14,-1,-8,nt,8,1,nt,nt,nt,nt,nt
Cc1ccc(S(=O)(=O)CCC(=O)Nc2nc(-c3ccncc3)cs2)cc1,1,1,52*,0,-7,5,10,6,-7,-1,0
O=C(c1ccccc1Cl)N1N=C(c2cccs2)CC1c1cccc(O)c1 (stereo not given),-11,-4,9,1,-2,1,nt,nt,nt,nt,nt
Fc1ccc2nc(N3CCCC3)sc2c1,-4,4,31,1,56*,44,-8,46,85*,69*,15
COc1ccccc1NC(=O)COC(=O)/C=C/c1ccc2c(c1)OCO2,7,-312,8,3,-4,-2,nt,nt,nt,nt,nt
O=c1c2ccccc2nc2oc3ccccc3n12,-3,-25,88*,3,80*,74*,44,48,70*,82*,16
CCN(CC)CCOc1c(Br)ccc2c1sc1nc3n(c(=O)c12)CCC3,-4,-5,-14,-1,-3,6,nt,nt,nt,nt,nt
c1ccc(-c2ccc(CNC3CC3)cc2)cc1,3,16,nt,1,nt,nt,nt,nt,nt,nt,nt
COc1ccccc1NC(=O)c1ccc2c(c1)OCO2,-2,4,60*,7,51*,38,51*,48,84*,79*,60*
NC(=O)c1cc([N+](=O)[O-])ccc1NCc1ccc(O)cc1,nt,15,1,nt,0,-5,nt,nt,nt,nt,nt
